Rab9 promoter act = Rab9 promoter activation; Huh7 Rab9 promoter-luciferase reporter, luminescence, 24 h; Potency, µM (doses to about 9.22 µM), inactives show at the top dose activation, negative = inhibition, most hits filed as activators; 320,000 tested, 2.8% active; also: % of control where 0% means no effect; nearly all actives have a fitted effect of over 60% in size
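Rab9 promoter-driven luciferase in stably transfected Huh7 cells; 1500 cells/well rested 2 h, exposed to compound in DMSO for 24 h at 37 °C, 5% CO2. Luminescence read 10 min after adding luciferase reagent at ambient temperature.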
FLuc modulator = counter-screen for miR-21 project: firefly luciferase inhibitors or activators; P08659; purified FLuc, Km substrates, luminescence inhibition; Potency, µM (highest dose often 57.5 µM), inactives show at the top dose activity change, negative = inhibition, usual class: inhibitors; 360,000 tested, 6.9% active; AID 588342;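 also: plate controls were vehicle for no effect and reference inhibitor for full effect; nearly all actives have a fitted effect of over 55% in size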
Target sequence (P08659 whole entry, looked up): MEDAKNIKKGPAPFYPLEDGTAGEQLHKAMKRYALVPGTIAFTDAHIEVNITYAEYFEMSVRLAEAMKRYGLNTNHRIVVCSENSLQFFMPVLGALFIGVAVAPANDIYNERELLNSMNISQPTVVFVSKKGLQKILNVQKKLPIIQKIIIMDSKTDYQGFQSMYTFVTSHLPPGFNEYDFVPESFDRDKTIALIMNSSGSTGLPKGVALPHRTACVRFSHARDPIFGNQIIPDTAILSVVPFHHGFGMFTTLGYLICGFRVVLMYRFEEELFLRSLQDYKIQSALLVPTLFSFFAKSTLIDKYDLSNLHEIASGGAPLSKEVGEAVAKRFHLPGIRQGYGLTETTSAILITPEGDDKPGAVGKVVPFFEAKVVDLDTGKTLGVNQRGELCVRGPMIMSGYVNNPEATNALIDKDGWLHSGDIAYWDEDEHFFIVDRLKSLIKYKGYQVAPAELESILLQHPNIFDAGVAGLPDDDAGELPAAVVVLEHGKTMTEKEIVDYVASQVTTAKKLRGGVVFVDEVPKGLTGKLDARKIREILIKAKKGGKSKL
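Purified P. pyralis luciferase (10nM final) with 10uM D-luciferin and 10uM ATP (Km levels) in 50mM Tris acetate pH 7.5, 10mM Mg acetate, 0.01% Tween-20, 0.05% BSA; qHTS 6-point titration, ~60 µM downward; luminescence read.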
Luc counter = Kinase-Glo luciferase inhibition (counter-screen); AID 1379; Q27757; 200,000 tested, 0.28% active; Potency, µM (doses to about 38.3 µM), for the others: at the highest dose activity change, negative = inhibition, hits mostly inhibitors; Kinase-Glo luciferase, ATP luminescence, 8 min; also: % is scaled to controls: 0 for no effect and ±100 for the full control effect; nearly all actives have a fitted effect of over 60% in size
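Light output from Kinase-Glo luciferase with luciferin and 10 uM ATP in 50 mM imidazole pH 7.2, KCl, MgCl2, Tween 20, BSA; compound pin-delivered, 8-min ambient incubation, then luminescence read.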
NPC1 promoter act = NPC1 promoter activation; Huh7 NPC1 promoter luciferase reporter, 24 h; Potency, µM (series often up to 9.22 µM), for the others: at the top dose activation, hits mostly activators; 320,000 tested, 2.4% active; AID 485313; also: % of control where 0% means no effect; nearly all actives have a fitted effect of over 60% in size
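Readout is luciferase luminescence, reflecting NPC1 promoter activation in stably transfected Huh7 cells after 24 h compound exposure at 37 °C in reduced-serum medium with 10% FBS.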
SMN2 splice up = enhancers of SMN2 splice variant expression. HEK293 SMN2-luciferase splicing reporter, luminescence, 30-36 h. Potency, µM (doses to about 46.1 µM), for inactives: top-dose activity change, positive = activation, hits mostly activators. 210,000 tested, 2.8% active; also: % of control where 0% means no effect; nearly all actives have a fitted effect of over 55% in size
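HEK293 cells carry an SMN2 minigene-luciferase reporter in which exon 7 inclusion puts luciferase in frame. Cells were seeded at 2000 cells/well, attached for 10-12 hours, then exposed to compounds for 30-36 hours at 37C before ONE-Glo luminescence.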
ELG1 genotox = genotoxicity induction in ELG1-luciferase HEK293T cells; HEK293T ELG1-luciferase reporter, luminescence, 16 h; AID 504466; Potency, µM (titrated, usually from 46 µM), without a hit: at the highest dose activity change, positive = activation, most hits filed as activators; 330,000 tested, 1.3% active; also: % of control where 0% means no effect; nearly all actives have a fitted effect of over 60% in size
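ELG1-luciferase HEK293T cells, 2,000/well; compound pinned in; 16 hr, 37 °C, 5% CO2; ONE-Glo, 30 min RT; luminescence on CCD imager.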
* = called active by the depositor; ? = inconclusive; / = no result shown. Most compounds without a hit are left out; they make up all but 7.5% or so of the library. Calls follow the shape of the dose curve; as a rule, active = well fitted curve in the direction sought with a large enough effect; inconclusive = small, poorly fitted or top-dose-only effect, or another doubt; inactive = no such curve, though single readings can be large; an effect the other way counts as inactive or inconclusive. Potency is read from the fitted curve at half-maximal effect.

SMILES	Rab9 promoter act	FLuc modulator	Luc counter	NPC1 promoter act	SMN2 splice up	ELG1 genotox
CCCc1cc(C(=O)Nc2cc(Br)ccc2O)no1	25%	?	3%	16%	?	13µM*
CN(CC(=O)Nc1ccc(F)c(F)c1F)C(=O)c1ccc(=O)[nH]c1	1.1µM*	4.3µM*	/	0.89µM*	/	4.6µM*
COc1ccc(OC)c(NC(=O)c2ccc(CSc3nnc(C)s3)cc2)c1	-1%	?	-1%	-2%	-11%	-4%
Cc1cc2cc(CN(CCN(C)C)C(=S)NCc3ccco3)c(=O)[nH]c2cc1C	-3%	1%	0%	-5%	-16%	-3%
Cc1cc(C)c2nc3nc(C)c(C)cc3c(N)c2c1	-29%	17µM*	3%	-17%	-79%	13%
COCc1nc(-c2ccc(-c3ccccc3)nc2OC)no1	4µM*	?	-2%	?	22µM*	4%
COc1cc(/C=N/Nc2ccccc2[N+](=O)[O-])ccc1OC(=O)c1ccccc1F	3.2µM*	9.5µM*	?	4µM*	6.3µM*	2.6µM*
COc1ccc(NC(=O)Nc2nnc(N3CCCCC3C)s2)cc1OC (stereo unspecified)	-5%	17µM*	6%	-2%	-4%	1%
COc1ccc(NC(=O)C2CCCN2S(=O)(=O)c2ccc3c(c2)CCCC(=O)N3)cc1Cl (stereo unspecified)	/	-1%	/	/	/	/
COc1cccc(-c2ccc(-c3noc(-c4cccs4)n3)c(OC)n2)c1	26%	11µM*	-3%	21%	/	?
CCN(CC)S(=O)(=O)c1ccc(NC(=O)c2cccc3c2C(=O)N(CCOC)C3)cc1	1%	3%	1%	0%	2%	11%
Cc1ccc(NC(=O)CC2Nc3ccccc3NC2=O)cc1C (stereo unspecified)	/	-12%	/	/	-6%	/
CCCN1C(=O)C(=O)c2cc(C)ccc21	/	/	/	/	/	18%
O=C(Cc1ccc(Br)cc1)Nc1ncc([N+](=O)[O-])s1	?	?	/	?	/	-3%
O=C(COCc1cc(-c2ccc3c(c2)OCO3)on1)N1CCCCC1	?	19µM*	/	?	/	?
CN(C(=O)c1cc2c(=O)oc3ccccc3c2s1)c1ccc(F)cc1	/	-5%	/	/	1%	/
N#Cc1ccccc1NC(=O)COc1ccc2c(c1)OCO2	3.5µM*	21µM*	/	4µM*	/	?
O=C(Nc1nccs1)c1ccc2c(c1)C(=O)N(Cc1cccnc1)C2=O	2%	24µM*	/	1%	/	-4%
Fc1ccc(CSc2nc3ccccc3[nH]2)c2ccccc12	17%	24µM*	-5%	0%	-5%	5%
Nc1nc(SCC(=O)Nc2cc(-c3ccccc3)nn2-c2ccccc2)n[nH]1	-4%	-19%	-8%	-2%	22%	3%
C(=N\N1CCOCC1)/c1cn(-c2ccccc2)nc1-c1ccccc1	6%	24µM*	-3%	12%	23%	-1%
COc1cccc(-c2nnc(SCC(=O)N(C)C3CCCCC3)o2)c1	/	-14%	/	/	/	/
CCOc1cc(/C=C2\SC(=S)N(NC(=O)c3cccnc3)C2=O)ccc1O	-2%	27µM*	-6%	0%	-2%	0%
CCCCc1ccc(NC(=S)N2CCN(C)CC2)cc1	-2%	15µM*	/	8%	/	0%
CCOc1ccccc1NC(=O)Cn1c(=O)n(-c2ccc(Cl)cc2)c(=O)c2oc3ccccc3c21	/	-5%	/	/	/	/
CCOc1ccccc1NC(=O)NNC(=O)CCc1ccc(OC)cc1	4%	1%	/	-3%	/	0%
COc1cc(NC(=O)c2cccs2)c(C(=O)OCC(=O)c2cc(C)n(-c3ccc(F)cc3)c2C)cc1OC	0%	9.5µM*	-2%	0%	-9%	8%
CCn1cc2nc(SCC(=O)Nc3cc(OC)cc(OC)c3)n(Cc3ccc(Cl)cc3)c(=O)c2n1	/	-2%	/	/	-4%	/
Cc1ccc(NC(=S)Nc2ccc3cn[nH]c3c2)cc1	-3%	?	-1%	0%	17%	-2%
COc1cc(/C=C2/SC(=O)NC2=O)ccc1OCc1ccccc1	11%	?	/	2%	/	10%
